As a reminder, the inhibition is the relative decrease from the control value, in per cent.

Structures are written as SMILES.

In this test the target is Neuropilin-1 (Homo sapiens) (UniProt O14786). As to the kind of experiment: blockers of CendR peptide binding to NRP-1 – biochemical, FP and AlphaScreen panel, dose response (AID 651650). Conditions: NRP-1 b1b2 / RPARPAR peptide binding, FP or AlphaScreen; run 1, at 100 µM (top of the series). In general terms: In Alpha technology, singlet oxygen from a donor bead excites a nearby acceptor bead.
Chain of Neuropilin-1 (Homo sapiens) (O14786 whole entry, looked up): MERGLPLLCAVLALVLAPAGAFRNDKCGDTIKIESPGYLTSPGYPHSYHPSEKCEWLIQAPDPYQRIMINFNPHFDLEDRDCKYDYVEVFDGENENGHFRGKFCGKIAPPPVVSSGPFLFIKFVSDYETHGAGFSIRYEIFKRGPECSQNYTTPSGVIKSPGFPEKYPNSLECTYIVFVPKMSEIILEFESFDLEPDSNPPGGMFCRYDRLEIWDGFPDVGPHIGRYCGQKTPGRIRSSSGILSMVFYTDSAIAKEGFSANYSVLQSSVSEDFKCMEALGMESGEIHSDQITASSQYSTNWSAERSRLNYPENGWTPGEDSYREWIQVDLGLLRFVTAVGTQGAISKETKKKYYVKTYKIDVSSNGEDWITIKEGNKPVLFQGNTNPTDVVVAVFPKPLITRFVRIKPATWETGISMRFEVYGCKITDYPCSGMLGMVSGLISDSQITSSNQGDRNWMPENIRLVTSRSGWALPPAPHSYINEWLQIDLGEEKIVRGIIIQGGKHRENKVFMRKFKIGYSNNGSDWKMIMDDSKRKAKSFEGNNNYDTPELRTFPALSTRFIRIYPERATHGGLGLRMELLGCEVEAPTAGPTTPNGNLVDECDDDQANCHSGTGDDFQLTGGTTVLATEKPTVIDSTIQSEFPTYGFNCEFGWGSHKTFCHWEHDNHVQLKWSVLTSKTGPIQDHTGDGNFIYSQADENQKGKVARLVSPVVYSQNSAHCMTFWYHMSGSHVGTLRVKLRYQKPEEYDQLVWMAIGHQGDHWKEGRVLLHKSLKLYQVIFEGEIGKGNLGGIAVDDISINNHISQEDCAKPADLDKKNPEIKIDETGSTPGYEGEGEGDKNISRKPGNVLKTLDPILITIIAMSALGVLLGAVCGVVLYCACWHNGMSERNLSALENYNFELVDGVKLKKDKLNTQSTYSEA
With `CCOC(=O)C1=C(O)C(=O)N(c2ccccc2)C1c1cccc([N+](=O)[O-])c1` (stereo not given), the inhibition worked out at 26.5%.
Take `CCOC(=O)c1ccc(N2CCN(C(=O)c3ccccc3)CC2)c(NC(=O)c2ccco2)c1`: the inhibition was determined as 40.4%.
The figure for `CCCNC(=O)[C@H]1N2C(=O)c3c(ccc(OC)c3OC)C2SC1(C)C` (stereo not given in full) is 51.5%; for `CC1CCN(C(=O)c2[nH]cnc2C(=O)NCc2ccc(CNC(=O)OC(C)(C)C)cc2)CC1` it is 55.2%.
As to `Cn1c(=O)c2[nH]c(NCCCN3CCOCC3)nc2n(C)c1=O`, the inhibition is 44.2%.
As for `COc1ccncc1-c1csc(C(O)c2ccccc2)n1` (stereo not given), the figure is 3.78%; as for `CCOC(=O)C1CCN(S(=O)(=O)c2ccc3c(c2)CCN3C(=O)C2CCC2)CC1`, 6.43%; as for `CC(OC(=O)c1ccco1)C(=O)Nc1nc(-c2ccccc2)cs1` (stereo not given), -9.71%.
The figure for `Cc1cc(C)n2c(SCC(=O)Nc3cccc(S(N)(=O)=O)c3)nnc2n1` is -5.38%.
Turning to `Cc1nc2c(OCCC3CCCCC3)cccn2c1N(C)C(=O)CCC1CCCC1`, the inhibition is 23.2%.
For the compound `OCC1OC(n2cnc3c(/C=C(\O)c4ccccc4)ncnc32)C(O)C1O` (stereo not given), the inhibition stood at 3.57%.
As for `C#CCCOC(=O)N1C2=NC(C(=O)OC)=C(C(=O)OC)[C@@H]3N(C)c4ccccc4[C@]23C[C@H]1CO`, the inhibition worked out at 74.8%.
As for `COc1cc(CN2C[C@@H](CO)O[C@@H](n3cnc4c(N5CCN(c6ccccc6)CC5)ncnc43)C2)cc(OC)c1OC`, the figure is 52.8%.
`CCOC(=O)[C@]12CCCC=C1N(CCC1=CCCCC1)C(=O)[C@H](CC(=O)NCC13CC4CC(CC(C4)C1)C3)C2`: the inhibition was 20.7%.
The figure for `O=C(/C=C/c1ccco1)N/C(=C\c1ccccc1)C(=O)NCCc1nc2ccccc2[nH]1` is 11.8%.
As for `COc1cc2c(cc1OC)C(Nc1ccc(S(N)(=O)=O)cc1)=NC(C)(C)C2`, the figure is 71.9%.
The figure for `O=C(Nc1cccc(S(=O)(=O)N2CCCCC2)c1)c1ccc([N+](=O)[O-])o1` is 52.5%.
With `O=C1CCCN1CCCNc1nc(NCc2cccs2)nc2ccsc12`, the inhibition was 81.3%.
The figure for `CC(/C=C/c1ccccc1)=N\NC(=O)CCc1ccccc1` is 19.2%; for `COCc1cccc(-c2csc(C(C)(O)c3ccccc3)n2)c1` (stereo not given) it is 25.6%.

Values taken from PubChem BioAssay AID651650 (Sanford-Burnham Center for Chemical Genomics, 2012).
